# Measured values: the supplement of paper PMC6522484
# ± gives the standard deviation of the averaged measurements.
# What was measured:
# DLD1 [1] = test: cell viability (CellTiter-Glo) relative to plate median (fraction of plate median); higher = more viable cells; conditions: 5 µM; treatment time 24 h; reporter: 7TFP
# In short: (§1)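 Colorectal cancer cell lines stably carrying lentiviral TCF/Wnt firefly luciferase reporters (7TFP or TCF4/Wnt) were plated in 384-well plates and, 24 h later, given library compounds at a final 5 µM for 24 h. Firefly luciferase or CellTiterGlo luminescence was read on parallel plates with a Tecan F500 reader. Each well's signal was normalised to the plate median in webcellHTS2 (additive, without log transformation). Values are the mean of two independent replicates.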
# HCT116 = test: as above; conditions: 5 µM; treatment time 24 h; reporter: TCF4/Wnt
# In short: as §1
# SW480 [2] = test: as above; conditions: 5 µM; treatment time 24 h; reporter: 7TFP
# In short: as §1
# DLD1 [3] = test: TCF/Wnt firefly luciferase reporter signal relative to plate median (fraction of plate median); higher = higher Wnt reporter signal; conditions: 5 µM; treatment time 24 h; reporter: 7TFP
# In short: as §1
# SW480 [4] = test: as above; conditions: 5 µM; treatment time 24 h; reporter: 7TFP
# In short: as §1
SMILES,cell viability (DLD1 [1]),cell viability (HCT116),cell viability (SW480 [2]),TCF/Wnt firefly luciferase reporter signal (DLD1 [3]),TCF/Wnt firefly luciferase reporter signal (SW480 [4])
O=C1CC(c2ccc(O)c(O)c2)Oc2cc(O)cc(O)c21 (stereo not given),1.04 ± 0.14,1.08 ± 0.057,0.973 ± 0.095,0.912 ± 0.011,0.862 ± 0.0014
NC[C@@H]1O[C@@H](O[C@H]2[C@H](O)[C@@H](O[C@H]3O[C@H](CO)[C@@H](O)[C@H](N)[C@H]3O)[C@H](N)C[C@@H]2N)[C@@H](O)[C@H](O)[C@H]1O,0.986 ± 0.091,1.04 ± 0.014,0.94 ± 0.0042,1.02 ± 0.035,0.988 ± 0.031
COc1cc(C)c2c(c1C=O)Oc1c(c(C)c(O)c3c1C(O)OC3=O)OC2=O (stereo not given),0.951 ± 0.015,0.956 ± 0.028,1.06 ± 0.014,0.949 ± 0.16,0.927 ± 0.077
COc1ccc(CN(CCN(C)C)c2ncccn2)cc1,0.994 ± 0.0057,0.969 ± 0.086,1 ± 0.055,0.9635 ± 0.00071,0.931 ± 0.021
COc1cc(/C=C/C(=O)N2CCC=CC2=O)cc(OC)c1OC,0.939 ± 0.037,0.717 ± 0.099,1.11 ± 0.042,0.704 ± 0.14,0.773 ± 0.095
COc1ccc2c(c1)OCC(Cc1ccc(OC)c(OC(C)=O)c1)C2=O (stereo not given),1.025 ± 0.0071,0.919 ± 0.059,1.03,0.969 ± 0.12,0.858 ± 0.18
CC(C)CCCC(C)C1CCC2C3CCC4CCCCC4(C)C3CCC12C (stereo not given),1,0.997 ± 0.033,0.9585 ± 0.00071,0.94 ± 0.042,1.02 ± 0.014
O=C(O)c1cc(=O)c2ccccc2[nH]1,1.01 ± 0.021,0.968 ± 0.16,0.9555 ± 0.0064,0.8765 ± 0.0078,0.986 ± 0.048
CCOc1ccc(C(=O)c2ccc(O)c(O)c2O)cc1,0.928 ± 0.13,0.97 ± 0.18,1 ± 0.052,0.964 ± 0.093,1.1 ± 0.071
O=C(O)c1ccccc1Nc1cccc(C(F)(F)F)c1,0.967 ± 0.0099,0.934 ± 0.042,0.95 ± 0.011,0.96 ± 0.057,1.07 ± 0.064
CC(C)OC(=O)C(C)(C)Oc1ccc(C(=O)c2ccc(Cl)cc2)cc1,1.08 ± 0.071,1.045 ± 0.0071,1.04,0.917 ± 0.14,0.939 ± 0.015
Cc1ncc([N+](=O)[O-])n1CCO,1.08 ± 0.064,1.06 ± 0.071,1.02 ± 0.014,1.06 ± 0.042,0.964 ± 0.11
CCOC(=O)C1=C[C@]2(CC)CCCN3CCc4c(n1c1ccccc41)[C@@H]32,0.916 ± 0.016,1.01 ± 0.088,0.995 ± 0.0071,1.02 ± 0.067,0.782 ± 0.079
C[n+]1c2cc(N)ccc2cc2ccc(N)cc21,1.05 ± 0.014,0.951 ± 0.084,1.08 ± 0.042,1.4 ± 0.27,1.01 ± 0.08
Nc1ccn([C@@H]2O[C@H](CO)[C@@H](O)[C@H]2O)c(=O)n1,0.977 ± 0.033,1.06 ± 0.057,1.06 ± 0.028,1.16 ± 0.064,1.05 ± 0.057
COC(=O)C1=C(C)NC(C)=C(C(=O)OCCN(C)Cc2ccccc2)C1c1cccc([N+](=O)[O-])c1 (stereo not given),0.914 ± 0.074,1.02 ± 0.1,0.98 ± 0.042,0.941 ± 0.13,0.951 ± 0.065
OCC(S)CS (stereo not given),0.884 ± 0.063,0.956 ± 0.018,0.944 ± 0.032,0.921 ± 0.057,0.936 ± 0.066
COc1ccc2[nH]cc(CCNC(C)=O)c2c1,0.961 ± 0.0071,1.11 ± 0.05,0.974 ± 0.052,0.967 ± 0.046,0.983 ± 0.095
O=C(CCBr)N1CCN(C(=O)CCBr)CC1,1.07 ± 0.042,1.035 ± 0.0071,1.025 ± 0.0071,1.03 ± 0.12,1.01 ± 0.019
"CC(C)C1NC(=O)C2CCCN2C1=O (single isomer, unassigned; isomere) [Cyclo(prolylvalyl) (Isomere)]",1 ± 0.023,0.992 ± 0.054,0.958 ± 0.06,0.939 ± 0.067,0.944 ± 0.11
C[C@@]12C[C@@]3(O)O[C@@H](O1)[C@]1(COC(=O)c4ccccc4)[C@H]3C[C@@]12O[C@@H]1O[C@H](CO)[C@@H](O)[C@H](O)[C@H]1O,1.06 ± 0.014,0.887 ± 0.12,1.015 ± 0.0071,0.941 ± 0.052,1.01 ± 0.21
O=S(=O)(O)c1cc(N=C=S)ccc1/C=C/c1ccc(N=C=S)cc1S(=O)(=O)O,0.952 ± 0.046,0.9585 ± 0.0064,1.01 ± 0.03,0.981 ± 0.11,1.05 ± 0.064
C[C@]12C=CC(=O)C=C1CC[C@H]1[C@@H]3C[C@@H](O)[C@](O)(C(=O)CO)[C@@]3(C)C[C@H](O)[C@@]12F,0.999 ± 0.086,1.01 ± 0.047,0.982 ± 0.012,0.951 ± 0.069,0.89 ± 0.15
COc1cc2c(cc1OC)[C@@H]1Cc3ccc(OC)c(OC)c3CN1CC2,0.97 ± 0.085,0.941 ± 0.038,0.9275 ± 0.0035,1.17 ± 0.18,1.03 ± 0.028
CC(=O)OCC1=C(C(=O)O)N2C(=O)[C@@H](NC(=O)CSc3ccncc3)[C@H]2SC1,1.05,1.065 ± 0.0071,1.14 ± 0.14,0.985 ± 0.016,1.06 ± 0.057
C/C=C/CCC(=O)c1c(C)c(O)c(O)c(C)c1O [Sohirnone C],1.11 ± 0.05,0.995 ± 0.035,1.05 ± 0.057,1.07 ± 0.014,1.08 ± 0.071
COc1cc(C(C)=O)cc(OC)c1O,1.03,0.922 ± 0.086,1.01 ± 0.018,0.946 ± 0.1,0.958 ± 0.012
OCCOCCN1CCN(C2=Nc3ccccc3Sc3ccccc32)CC1,1.05 ± 0.094,1 ± 0.15,0.991 ± 0.013,1.03 ± 0.028,1.08 ± 0.014
CC(=O)O[C@H]1C[C@@H](OC(C)=O)C(C)(C)C2CC(=O)[C@]3(C)C(CC[C@@]4(C)[C@H](c5ccoc5)OC(=O)[C@H]5O[C@]543)[C@]21C (stereo not given in full),0.983 ± 0.0099,0.998 ± 0.046,1.02 ± 0.076,1.06 ± 0.11,1.03 ± 0.028
C=CC[C@@H]1/C=C(\C)C[C@H](C)C[C@H](OC)[C@H]2O[C@@](O)(C(=O)C(=O)N3CCCC[C@H]3C(=O)O[C@H](/C(C)=C/[C@@H]3CC[C@@H](O)[C@H](OC)C3)[C@H](C)[C@@H](O)CC1=O)[C@H](C)C[C@@H]2OC,1.02 ± 0.22,1.05 ± 0.014,1.1 ± 0.021,1.08 ± 0.042,0.98 ± 0.0057
